# Reference: publication PMC7862700, “An all-to-all approach to the identification of sequence-specific readers for epigenetic DNA modifications on cytosine”
# How the values were obtained:
# Test in all cases: DAPPL (digital affinity profiling via proximity ligation, sequencing); 10 mM Tris-HCl pH 7.5, 50 mM NaCl, 1 mM DTT, 4% glycerol, room temperature, 30 min; GST-TFs on glutathione beads, 16-mer random dsDNA library, 0.1% formaldehyde crosslink after washing; high values mean tight binding
# FLI1 = target: T1, FLI1 (Homo sapiens, UniProt Q01543 1-452); details: protein: recombinant; tags: N-terminal GST; dsDNA, one strand shown
# T1 sequence: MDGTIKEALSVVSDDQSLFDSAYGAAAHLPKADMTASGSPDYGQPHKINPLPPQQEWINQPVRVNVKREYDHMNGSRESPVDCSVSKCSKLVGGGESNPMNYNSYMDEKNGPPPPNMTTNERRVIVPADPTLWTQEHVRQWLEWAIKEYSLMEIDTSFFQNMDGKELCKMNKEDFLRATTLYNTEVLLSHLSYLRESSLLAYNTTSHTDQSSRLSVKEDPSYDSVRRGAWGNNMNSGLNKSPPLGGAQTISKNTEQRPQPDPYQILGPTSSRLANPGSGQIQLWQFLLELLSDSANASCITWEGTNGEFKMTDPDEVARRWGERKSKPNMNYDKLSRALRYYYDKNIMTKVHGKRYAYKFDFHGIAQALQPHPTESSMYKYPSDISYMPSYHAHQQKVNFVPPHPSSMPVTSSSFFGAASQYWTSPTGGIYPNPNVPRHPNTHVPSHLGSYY
# Outline: (§1)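 Human transcription factors carrying a GST fusion were produced in yeast, bound to glutathione beads, tagged with DNA barcodes and pooled together with a tag-only sample. Each pool was held with 200 nmole of a random double-stranded 16-mer DNA library in Tris/NaCl/DTT/glycerol buffer for 30 min at room temperature, then washed, crosslinked in 0.1% formaldehyde, proximity-ligated with BsaI/T4 ligase (1 h, 37 °C), PCR-amplified and sequenced on an Illumina NextSeq500. Binding signal is the read frequency of each hexamer for a given factor divided by its frequency in the tag-only sample.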
# ELK1 = target: T2, ELK1 (Homo sapiens, UniProt P19419 1-428); details: protein: recombinant; tags: N-terminal GST; dsDNA, one strand shown
# T2 sequence: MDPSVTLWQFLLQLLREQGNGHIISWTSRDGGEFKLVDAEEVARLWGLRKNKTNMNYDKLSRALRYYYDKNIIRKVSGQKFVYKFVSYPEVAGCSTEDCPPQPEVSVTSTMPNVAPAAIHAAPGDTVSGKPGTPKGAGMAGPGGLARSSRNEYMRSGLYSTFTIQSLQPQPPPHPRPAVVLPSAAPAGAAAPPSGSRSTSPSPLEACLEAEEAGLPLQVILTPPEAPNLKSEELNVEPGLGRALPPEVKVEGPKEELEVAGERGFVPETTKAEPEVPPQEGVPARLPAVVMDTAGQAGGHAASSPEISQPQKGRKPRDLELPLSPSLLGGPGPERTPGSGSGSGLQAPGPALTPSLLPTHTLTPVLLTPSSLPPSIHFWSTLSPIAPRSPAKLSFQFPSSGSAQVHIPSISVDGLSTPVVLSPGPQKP
# Outline: as §1
# GABPA = target: T3, GABPA (Homo sapiens, UniProt Q06546 1-454); details: protein: recombinant; tags: N-terminal GST; dsDNA, one strand shown
# T3 sequence: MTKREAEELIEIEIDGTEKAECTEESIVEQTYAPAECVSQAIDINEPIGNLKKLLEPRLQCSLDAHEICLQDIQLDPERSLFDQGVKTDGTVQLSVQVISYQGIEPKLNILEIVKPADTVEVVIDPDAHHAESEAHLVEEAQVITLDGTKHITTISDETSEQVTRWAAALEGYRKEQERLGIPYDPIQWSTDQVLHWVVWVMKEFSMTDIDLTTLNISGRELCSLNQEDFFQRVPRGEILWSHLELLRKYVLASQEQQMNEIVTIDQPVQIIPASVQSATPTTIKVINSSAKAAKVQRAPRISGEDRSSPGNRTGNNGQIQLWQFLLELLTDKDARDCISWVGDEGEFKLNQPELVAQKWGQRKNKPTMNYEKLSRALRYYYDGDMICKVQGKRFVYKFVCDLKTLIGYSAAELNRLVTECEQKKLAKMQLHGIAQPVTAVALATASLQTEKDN
# Outline: as §1
# ERG = target: T4, ERG (Homo sapiens, UniProt P11308 1-479); details: protein: recombinant; tags: N-terminal GST; dsDNA, one strand shown
# T4 sequence: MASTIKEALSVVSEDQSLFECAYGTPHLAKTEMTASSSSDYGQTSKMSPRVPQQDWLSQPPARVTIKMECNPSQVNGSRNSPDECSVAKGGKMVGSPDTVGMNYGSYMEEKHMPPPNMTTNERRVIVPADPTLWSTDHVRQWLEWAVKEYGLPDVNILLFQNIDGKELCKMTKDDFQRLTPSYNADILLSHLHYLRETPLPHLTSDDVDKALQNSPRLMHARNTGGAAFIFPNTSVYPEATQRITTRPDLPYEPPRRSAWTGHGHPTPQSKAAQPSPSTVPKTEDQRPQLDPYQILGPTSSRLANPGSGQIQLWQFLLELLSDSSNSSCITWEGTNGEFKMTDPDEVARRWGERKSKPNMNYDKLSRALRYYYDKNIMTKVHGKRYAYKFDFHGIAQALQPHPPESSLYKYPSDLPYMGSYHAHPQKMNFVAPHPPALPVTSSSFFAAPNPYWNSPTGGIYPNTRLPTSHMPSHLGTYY
# Outline: as §1
# ELF1 = ELF1 (Homo sapiens, UniProt P32519 1-619); details: protein: recombinant; tags: N-terminal GST; dsDNA, one strand shown
# Sequence of ELF1 (P32519 whole entry): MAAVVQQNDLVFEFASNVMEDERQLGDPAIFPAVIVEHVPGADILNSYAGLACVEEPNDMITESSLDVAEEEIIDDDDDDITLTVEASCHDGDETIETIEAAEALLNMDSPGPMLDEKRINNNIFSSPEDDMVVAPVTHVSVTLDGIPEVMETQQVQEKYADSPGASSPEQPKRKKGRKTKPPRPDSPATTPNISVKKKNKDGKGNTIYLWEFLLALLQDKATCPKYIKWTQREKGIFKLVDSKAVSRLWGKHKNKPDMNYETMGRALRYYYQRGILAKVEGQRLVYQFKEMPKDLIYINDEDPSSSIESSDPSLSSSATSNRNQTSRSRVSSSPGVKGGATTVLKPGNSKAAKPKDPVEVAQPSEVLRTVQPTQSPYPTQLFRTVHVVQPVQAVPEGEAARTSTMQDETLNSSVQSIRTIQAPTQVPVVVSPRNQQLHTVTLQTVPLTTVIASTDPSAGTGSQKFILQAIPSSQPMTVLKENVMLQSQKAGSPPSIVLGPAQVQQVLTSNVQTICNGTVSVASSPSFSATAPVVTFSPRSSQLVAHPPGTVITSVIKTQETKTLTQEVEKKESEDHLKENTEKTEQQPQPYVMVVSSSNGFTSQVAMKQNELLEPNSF
# Outline: as §1
# EHF = target: T5, EHF (Homo sapiens, UniProt Q9NZC4 1-300); details: protein: recombinant; tags: N-terminal GST; dsDNA, one strand shown
# T5 sequence: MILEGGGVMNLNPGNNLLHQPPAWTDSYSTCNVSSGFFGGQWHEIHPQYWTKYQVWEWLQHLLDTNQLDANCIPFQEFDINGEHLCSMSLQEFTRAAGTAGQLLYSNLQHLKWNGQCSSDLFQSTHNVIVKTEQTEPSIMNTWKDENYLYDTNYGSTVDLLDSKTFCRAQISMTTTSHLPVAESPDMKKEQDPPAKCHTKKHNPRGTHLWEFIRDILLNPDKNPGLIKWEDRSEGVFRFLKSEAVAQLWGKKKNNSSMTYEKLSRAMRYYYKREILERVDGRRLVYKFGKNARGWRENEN
# Outline: as §1
# SPI1 = SPI1 (Homo sapiens, UniProt P17947 1-270); details: protein: recombinant; tags: N-terminal GST; dsDNA, one strand shown
# Outline: as §1
# SPIB = SPIB (Homo sapiens, UniProt Q01892 1-262); details: protein: recombinant; tags: N-terminal GST; dsDNA, one strand shown
# Sequence of SPIB (Q01892 whole entry): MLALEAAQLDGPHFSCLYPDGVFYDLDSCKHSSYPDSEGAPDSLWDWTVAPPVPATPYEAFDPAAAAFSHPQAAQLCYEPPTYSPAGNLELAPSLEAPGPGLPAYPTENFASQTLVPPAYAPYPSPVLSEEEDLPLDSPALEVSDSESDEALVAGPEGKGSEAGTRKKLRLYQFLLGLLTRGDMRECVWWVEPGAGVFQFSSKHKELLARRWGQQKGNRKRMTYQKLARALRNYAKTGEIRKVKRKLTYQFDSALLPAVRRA
# Outline: as §1
# ELK3 = target: T6, ELK3 (Homo sapiens, UniProt P41970 1-407); details: protein: recombinant; tags: N-terminal GST; dsDNA, one strand shown
# T6 sequence: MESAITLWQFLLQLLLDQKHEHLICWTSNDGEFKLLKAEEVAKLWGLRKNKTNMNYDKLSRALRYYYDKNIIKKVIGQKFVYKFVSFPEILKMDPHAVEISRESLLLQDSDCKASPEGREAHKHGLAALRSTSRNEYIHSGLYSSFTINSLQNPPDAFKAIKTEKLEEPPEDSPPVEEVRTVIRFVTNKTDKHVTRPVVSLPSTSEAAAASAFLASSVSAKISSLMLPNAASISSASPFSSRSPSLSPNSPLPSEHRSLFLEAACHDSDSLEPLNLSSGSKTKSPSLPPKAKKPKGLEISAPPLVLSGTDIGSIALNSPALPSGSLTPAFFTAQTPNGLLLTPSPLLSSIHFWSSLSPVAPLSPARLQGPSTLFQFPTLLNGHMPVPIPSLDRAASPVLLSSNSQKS
# Outline: as §1
# FEV = target: T7, FEV (Homo sapiens, UniProt Q99581 1-238); details: protein: recombinant; tags: N-terminal GST; dsDNA, one strand shown
# T7 sequence: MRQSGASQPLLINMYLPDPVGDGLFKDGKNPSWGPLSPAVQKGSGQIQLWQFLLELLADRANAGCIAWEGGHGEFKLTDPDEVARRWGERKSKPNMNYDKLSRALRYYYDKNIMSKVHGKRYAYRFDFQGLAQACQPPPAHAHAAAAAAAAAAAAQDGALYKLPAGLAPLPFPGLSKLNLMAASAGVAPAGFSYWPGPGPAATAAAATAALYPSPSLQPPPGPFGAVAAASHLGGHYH
# Outline: as §1
# ETV5 = ETV5 (Homo sapiens, UniProt P41161 1-510); details: protein: recombinant; tags: N-terminal GST; dsDNA, one strand shown
# Sequence of ETV5 (P41161 whole entry): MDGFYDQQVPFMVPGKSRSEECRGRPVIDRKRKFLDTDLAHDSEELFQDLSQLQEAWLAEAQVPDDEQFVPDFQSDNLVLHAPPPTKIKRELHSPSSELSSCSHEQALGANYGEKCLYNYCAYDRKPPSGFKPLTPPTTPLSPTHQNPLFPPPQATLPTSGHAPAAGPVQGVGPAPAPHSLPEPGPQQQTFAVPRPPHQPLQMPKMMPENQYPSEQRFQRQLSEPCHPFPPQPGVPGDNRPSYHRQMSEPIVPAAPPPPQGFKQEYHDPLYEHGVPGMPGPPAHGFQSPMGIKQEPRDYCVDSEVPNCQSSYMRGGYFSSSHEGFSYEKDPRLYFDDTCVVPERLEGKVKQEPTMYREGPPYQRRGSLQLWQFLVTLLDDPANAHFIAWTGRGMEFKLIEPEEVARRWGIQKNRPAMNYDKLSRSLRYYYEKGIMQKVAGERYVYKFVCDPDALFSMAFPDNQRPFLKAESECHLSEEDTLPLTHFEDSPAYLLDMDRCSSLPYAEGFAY
# Outline: as §1
# HSF1 = HSF1 (Homo sapiens, UniProt Q00613 1-529); details: protein: recombinant; tags: N-terminal GST; chain copies: 3; dsDNA, one strand shown
# Sequence of HSF1 (Q00613 whole entry): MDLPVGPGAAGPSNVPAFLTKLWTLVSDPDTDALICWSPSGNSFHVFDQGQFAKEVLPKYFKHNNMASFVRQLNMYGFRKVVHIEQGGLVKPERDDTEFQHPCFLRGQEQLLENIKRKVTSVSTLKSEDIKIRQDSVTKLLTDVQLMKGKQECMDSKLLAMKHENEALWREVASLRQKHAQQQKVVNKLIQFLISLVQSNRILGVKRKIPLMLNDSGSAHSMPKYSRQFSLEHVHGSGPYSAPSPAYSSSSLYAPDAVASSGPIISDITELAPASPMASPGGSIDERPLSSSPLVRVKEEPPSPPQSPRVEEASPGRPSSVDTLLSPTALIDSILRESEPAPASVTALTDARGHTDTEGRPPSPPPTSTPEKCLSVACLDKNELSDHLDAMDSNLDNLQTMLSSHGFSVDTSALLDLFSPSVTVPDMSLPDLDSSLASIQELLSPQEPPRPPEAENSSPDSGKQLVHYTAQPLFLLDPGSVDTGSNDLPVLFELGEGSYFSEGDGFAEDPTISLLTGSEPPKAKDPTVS
# Outline: as §1
# SPIC = target: T8, SPIC (Homo sapiens, UniProt Q8N5J4 1-248); details: protein: recombinant; tags: N-terminal GST; dsDNA, one strand shown
# T8 sequence: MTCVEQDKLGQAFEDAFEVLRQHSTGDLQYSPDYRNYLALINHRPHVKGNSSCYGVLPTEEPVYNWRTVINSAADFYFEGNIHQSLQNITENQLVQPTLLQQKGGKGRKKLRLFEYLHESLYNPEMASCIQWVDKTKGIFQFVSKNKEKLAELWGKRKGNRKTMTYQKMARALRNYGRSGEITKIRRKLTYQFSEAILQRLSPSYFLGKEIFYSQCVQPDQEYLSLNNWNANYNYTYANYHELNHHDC
# Outline: as §1
# ELF4 = ELF4 (Homo sapiens, UniProt Q99607 1-663); details: protein: recombinant; tags: N-terminal GST; dsDNA, one strand shown
# Sequence of ELF4 (Q99607 whole entry): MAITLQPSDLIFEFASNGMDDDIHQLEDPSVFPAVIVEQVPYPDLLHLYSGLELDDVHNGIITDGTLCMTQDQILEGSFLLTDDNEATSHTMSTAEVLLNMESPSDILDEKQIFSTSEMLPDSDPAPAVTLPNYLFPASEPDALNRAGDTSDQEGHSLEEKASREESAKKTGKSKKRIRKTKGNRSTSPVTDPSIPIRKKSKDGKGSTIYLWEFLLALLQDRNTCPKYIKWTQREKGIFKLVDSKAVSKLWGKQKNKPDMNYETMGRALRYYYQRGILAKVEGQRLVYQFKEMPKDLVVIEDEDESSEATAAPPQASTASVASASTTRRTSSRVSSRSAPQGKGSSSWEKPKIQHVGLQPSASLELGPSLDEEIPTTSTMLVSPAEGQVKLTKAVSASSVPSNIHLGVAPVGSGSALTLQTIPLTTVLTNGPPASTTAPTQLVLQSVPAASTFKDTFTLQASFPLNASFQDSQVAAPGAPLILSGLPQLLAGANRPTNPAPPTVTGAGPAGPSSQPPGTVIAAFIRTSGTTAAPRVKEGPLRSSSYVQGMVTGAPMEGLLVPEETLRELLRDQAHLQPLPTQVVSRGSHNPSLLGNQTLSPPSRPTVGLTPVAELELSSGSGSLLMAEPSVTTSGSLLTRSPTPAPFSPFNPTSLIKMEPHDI
# Outline: as §1
# ELK4 = target: T9, ELK4 (Homo sapiens, UniProt P28324-2 1-405); details: protein: recombinant; tags: N-terminal GST; dsDNA, one strand shown
# T9 sequence: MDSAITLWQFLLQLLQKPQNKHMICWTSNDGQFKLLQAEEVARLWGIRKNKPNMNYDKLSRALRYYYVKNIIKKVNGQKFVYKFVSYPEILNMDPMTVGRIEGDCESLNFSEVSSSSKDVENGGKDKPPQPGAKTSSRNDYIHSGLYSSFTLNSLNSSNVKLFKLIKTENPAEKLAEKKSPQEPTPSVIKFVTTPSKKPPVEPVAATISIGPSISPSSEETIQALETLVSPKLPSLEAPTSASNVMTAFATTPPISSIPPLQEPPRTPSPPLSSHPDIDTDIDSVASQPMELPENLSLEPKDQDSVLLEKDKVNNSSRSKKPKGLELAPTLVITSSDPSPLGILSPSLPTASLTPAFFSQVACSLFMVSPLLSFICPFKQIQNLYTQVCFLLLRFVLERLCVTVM
# Outline: as §1
# ETV2 = target: T10, ETV2 (Homo sapiens, UniProt O00321 1-342); details: protein: recombinant; tags: N-terminal GST; dsDNA, one strand shown
# T10 sequence: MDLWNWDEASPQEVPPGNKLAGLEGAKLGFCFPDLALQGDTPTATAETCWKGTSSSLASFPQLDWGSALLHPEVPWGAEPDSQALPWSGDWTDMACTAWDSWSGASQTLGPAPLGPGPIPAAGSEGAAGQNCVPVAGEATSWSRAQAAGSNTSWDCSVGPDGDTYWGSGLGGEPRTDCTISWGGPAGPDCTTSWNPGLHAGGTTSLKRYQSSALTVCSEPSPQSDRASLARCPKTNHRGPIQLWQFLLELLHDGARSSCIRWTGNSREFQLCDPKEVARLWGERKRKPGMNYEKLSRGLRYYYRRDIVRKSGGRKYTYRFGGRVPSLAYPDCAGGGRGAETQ
# Outline: as §1
# ELF3 = target: T11, ELF3 (Homo sapiens, UniProt P78545 1-371); details: protein: recombinant; tags: N-terminal GST; dsDNA, one strand shown
# T11 sequence: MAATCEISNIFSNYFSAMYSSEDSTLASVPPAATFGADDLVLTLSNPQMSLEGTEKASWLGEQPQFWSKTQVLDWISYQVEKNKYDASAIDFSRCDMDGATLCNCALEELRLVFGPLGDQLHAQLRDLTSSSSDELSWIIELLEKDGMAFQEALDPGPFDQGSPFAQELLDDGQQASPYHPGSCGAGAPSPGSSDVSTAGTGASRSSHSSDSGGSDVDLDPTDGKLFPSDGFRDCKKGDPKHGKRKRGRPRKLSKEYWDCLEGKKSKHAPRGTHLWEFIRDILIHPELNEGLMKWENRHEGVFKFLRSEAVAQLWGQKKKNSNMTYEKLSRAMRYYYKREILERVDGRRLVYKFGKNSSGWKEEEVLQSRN
# Outline: as §1
# CRX = CRX (Homo sapiens, UniProt O43186 1-299); details: protein: recombinant; tags: N-terminal GST; dsDNA, one strand shown
# Sequence of CRX (O43186 whole entry): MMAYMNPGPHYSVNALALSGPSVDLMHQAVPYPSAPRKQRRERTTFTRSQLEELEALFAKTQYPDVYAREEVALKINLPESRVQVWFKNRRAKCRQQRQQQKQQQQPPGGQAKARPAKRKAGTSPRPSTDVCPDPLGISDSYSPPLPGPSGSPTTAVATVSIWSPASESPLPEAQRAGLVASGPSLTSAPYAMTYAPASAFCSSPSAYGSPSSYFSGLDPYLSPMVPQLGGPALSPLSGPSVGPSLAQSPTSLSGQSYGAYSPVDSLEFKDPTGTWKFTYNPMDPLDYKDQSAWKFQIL
# Outline: as §1
# ETV1 = ETV1 (Homo sapiens, UniProt P50549 1-477); details: protein: recombinant; tags: N-terminal GST; dsDNA, one strand shown
# Sequence of ETV1 (P50549 whole entry): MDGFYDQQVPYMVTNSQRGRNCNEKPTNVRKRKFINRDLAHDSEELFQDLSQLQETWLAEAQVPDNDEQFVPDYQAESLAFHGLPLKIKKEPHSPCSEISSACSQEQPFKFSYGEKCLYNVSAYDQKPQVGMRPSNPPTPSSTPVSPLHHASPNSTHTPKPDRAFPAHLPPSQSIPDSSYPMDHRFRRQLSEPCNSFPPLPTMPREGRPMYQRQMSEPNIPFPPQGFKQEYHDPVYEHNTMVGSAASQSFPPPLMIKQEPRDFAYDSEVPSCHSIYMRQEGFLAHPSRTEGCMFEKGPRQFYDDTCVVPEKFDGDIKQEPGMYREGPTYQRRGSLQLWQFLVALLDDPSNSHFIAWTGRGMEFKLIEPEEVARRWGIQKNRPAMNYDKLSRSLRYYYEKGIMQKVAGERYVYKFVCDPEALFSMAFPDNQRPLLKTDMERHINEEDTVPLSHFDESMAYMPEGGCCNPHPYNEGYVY
# Outline: as §1
sequence,measurement,setting,value
TAATTG,binding signal,FLI1,"1.38 fold enrichment (6-mer frequency, TF over GST control)"
same,binding signal,ELK1,"1.43 fold enrichment (6-mer frequency, TF over GST control)"
same,binding signal,GABPA,"1.38 fold enrichment (6-mer frequency, TF over GST control)"
same,binding signal,ERG,"1.27 fold enrichment (6-mer frequency, TF over GST control)"
same,binding signal,ELF1,"1.3 fold enrichment (6-mer frequency, TF over GST control)"
same,binding signal,EHF,"1.37 fold enrichment (6-mer frequency, TF over GST control)"
same,binding signal,SPI1,"1.47 fold enrichment (6-mer frequency, TF over GST control)"
same,binding signal,SPIB,"1.37 fold enrichment (6-mer frequency, TF over GST control)"
same,binding signal,ELK3,"1.5 fold enrichment (6-mer frequency, TF over GST control)"
same,binding signal,FEV,"1.32 fold enrichment (6-mer frequency, TF over GST control)"
same,binding signal,ETV5,"1.4 fold enrichment (6-mer frequency, TF over GST control)"
same,binding signal,HSF1,"1.42 fold enrichment (6-mer frequency, TF over GST control)"
same,binding signal,SPIC,"1.31 fold enrichment (6-mer frequency, TF over GST control)"
same,binding signal,ELF4,"1.36 fold enrichment (6-mer frequency, TF over GST control)"
same,binding signal,ELK4,"1.35 fold enrichment (6-mer frequency, TF over GST control)"
same,binding signal,ETV2,"1.44 fold enrichment (6-mer frequency, TF over GST control)"
same,binding signal,ELF3,"1.49 fold enrichment (6-mer frequency, TF over GST control)"
same,binding signal,CRX,"1.82 fold enrichment (6-mer frequency, TF over GST control)"
same,binding signal,ETV1,"1.35 fold enrichment (6-mer frequency, TF over GST control)"
